In the library only some 5.3% were active in any assay of this set; here they are far more common.
Tau fluor cs: counter-screen for tau fibril formation inhibitors; tau K18 P301L Alexa594 fluorescence, heparin fibrillization; Potency, µM (highest dose often 57.7 µM), without a hit: at the highest dose activity change, negative = decrease; 280,000 compounds, 0.93% hits; note: potency is the fitted concentration of half-maximal effect; nearly all actives have a fitted effect of over 55% in size
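Human tau K18 P301L (15 uM unlabeled, 0.24 uM Alexa 594-labeled) in 100 mM sodium acetate pH 7 with 20 uM heparin, 6 hr at 37 C. ThT 30 uM added, 1 hr ambient; Alexa 594 FP and total fluorescence read at 555/632 nm.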
Coupling enz: coupling enzyme interference in Giardia aldolase counter-screen | coupling enzyme system counterscreen, AmpLite Red fluorescence | activity change, negative = inhibition, % at 58.2 µM, hits read low | 290,000 compounds, 0.67% hits | AID 2472; in the data active = activity change below about -30%
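Final compound at 57.5 uM, incubated 10 min at RT with coupling enzyme reagent (glyceraldehyde-3-phosphate), then 20 min with substrate and AmpLite Red detection. Fluorescence read at 525/598 nm; tests interference with the coupling assay, not aldolase inhibition.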
Sfp inh: Sfp phosphopantetheinyl transferase inhibition | Biochemical Sfp PPTase activity, qHTS | Potency, µM, for the others: largest response in the series, negative = inhibition, actives largely listed as inhibitors | 310,000 compounds, 3.5% hits;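 note: the enzyme is Sfp with the accession as filed and its product quenches rhodamine fluorescence; potency is the fitted concentration of half-maximal effect; 0% = enzyme reaction without inhibitor and -100% = no enzyme wells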
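After 15 min at room temperature with compound, 15 nM Sfp received 5 uM rhodamine-CoA plus 12.5 uM BHQ-2-ybbR (50 mM Hepes pH 7.6, 10 mM MgCl2). Rate came from the fluorescence difference over 30 min, ex 525/em 598 nm.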
Tau FP inhib: blocks human tau fibril formation measured by polarization; P10636; Potency, µM (doses to about 57.7 µM), for the others: at the top dose activity, negative = inhibition, actives largely listed as inhibitors; K18 P301L tau heparin fibrillization, Alexa594 FP, 6 h; 280,000 compounds, 0.39% hits; note: potency is the fitted concentration of half-maximal effect; nearly all actives have a fitted effect of over 55% in size
Target sequence (P10636 561-689 P618L limits assumed): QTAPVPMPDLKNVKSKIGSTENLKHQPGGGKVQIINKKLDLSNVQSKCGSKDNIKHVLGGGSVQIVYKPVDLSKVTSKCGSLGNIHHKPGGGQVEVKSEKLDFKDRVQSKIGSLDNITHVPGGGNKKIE
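FP of Alexa 594-tau after heparin (20 uM) induction. Substrate: human K18 P301L, 15 uM unlabeled, 0.24 uM labeled. Buffer 100 mM sodium acetate pH 7. 6 hr, 37 C.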
Tau fibril ThT: inhibitors of human tau fibril formation, thioflavin T binding; P10636; recombinant tau K18 P301L (four-repeat tau fragment), heparin-induced fibrillization, ThT fluorescence; Potency, µM (series often up to 57.4 µM), for inactives: at the highest dose activity, negative = inhibition, usual class: inhibitors; 270,000 compounds, 2.1% hits; note: potency is the fitted concentration of half-maximal effect; nearly all actives have a fitted effect of over 55% in size
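Tau K18 P301L fragment (15 uM unlabeled plus 0.24 uM Alexa 594-labeled) in 100 mM sodium acetate pH 7 with compound, fibrillization induced by 20 uM heparin for 6 hr at 37 C. Thioflavin T (30 uM) added, fluorescence read after 1 hr (ex 450, em 510 nm).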
KDM4E inh: blocks human JMJD2E demethylase activity; 230,000 compounds, 1.6% hits; AID 2147; JMJD2E catalytic domain, FDH-coupled NADH fluorescence (FDH is formaldehyde dehydrogenase); Potency, µM (highest dose often 57.1 µM), without a hit: at the top dose activity change, negative = inhibition, hits mostly inhibitors; active = well fitted inhibition curve with a large enough effect, not every such curve was filed as active; inconclusive = small, poorly fitted or top-dose-only effect, or another doubt; inactive = no such curve, though single readings can be large or run the other way;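 note: potency is the fitted concentration of half-maximal effect; 0% = wells with enzyme and -100% = buffer wells without enzyme; nearly all actives have a fitted effect of over 50% in size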
Target sequence (B2RXH2 1-337 limits assumed): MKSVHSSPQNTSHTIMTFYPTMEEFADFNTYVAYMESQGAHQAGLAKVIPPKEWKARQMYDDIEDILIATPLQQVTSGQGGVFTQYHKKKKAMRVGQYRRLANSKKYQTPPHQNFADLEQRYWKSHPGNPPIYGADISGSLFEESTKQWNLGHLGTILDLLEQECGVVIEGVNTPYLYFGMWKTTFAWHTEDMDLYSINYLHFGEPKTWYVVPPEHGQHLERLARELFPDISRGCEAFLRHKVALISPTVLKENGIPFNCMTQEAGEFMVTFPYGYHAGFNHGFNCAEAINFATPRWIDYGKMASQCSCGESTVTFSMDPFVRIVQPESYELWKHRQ
Numbers without * were called inactive; ? = inconclusive; . = not tested or not shown; [ ] = another dose, or the depositor's remark. Unless noted, calls come from the whole dose curve; as a rule, active = well fitted curve in the direction sought with a large enough effect; inconclusive = small, poorly fitted or top-dose-only effect, or another doubt; inactive = no such curve, though single readings can be large; an effect the other way counts as inactive or inconclusive. Unless noted, % is set by controls: 0 for no effect and ±100 for the full control effect.

SMILES | Tau fluor cs | Coupling enz | Sfp inh | Tau FP inhib | Tau fibril ThT | KDM4E inh
C#C[C@@]1(OC(C)=O)CC[C@@H]2[C@@H]3CCC4=C[C@@H](OC(C)=O)CC[C@H]4[C@H]3CC[C@]21C | . | -0.6 | -12.4% | . | . | -2.8%[25.5 µM]
COc1ccc(/C=N/NC(=O)c2cccnc2)cc1COc1ccc([N+](=O)[O-])c(C)c1 | ? | 1.6 | 5.5% | -13.1% | -18.2% | -19.1%
COc1cc(CNCCSc2nnnn2C)ccc1OCc1ccc(C)cc1 | -14.6% | . | . | -0.8% | -11.9% | .
CCCCNC(=O)CN1CCN(Cc2ccc3cc(OC)ccc3c2)CC1 | . | -0.9 | 79.4µM* | . | . | .
COc1ccccc1NS(=O)(=O)c1cc([N+](=O)[O-])ccc1N/N=C/c1sc(N2CCOCC2)nc1-c1ccccc1 | ? | 0.3 | ? | 17.4% | ? | -5.8%
CCOC(=O)CSc1cn2c(n1)CCC2 | 0.6% | 1.2 | 39.8µM* | -6.2% | -2.3% | -0.2%
COc1ccc(NC(=O)Cn2c(=O)n(Cc3ccco3)c(=O)c3oc4ccccc4c32)cc1Cl | ? | . | . | ? | 19.3% | .
COc1ccc(CN2CCC(N3CC(C)OC(C)C3)CC2)c(OC)c1OC (stereo not given) | . | -1.3 | 56.2µM* | . | . | .
COc1ccc(-c2ccc(C(C)=O)cc2)cc1[C@H]1[C@@H]2C=CCC[C@@]2(C)C(=O)N1Cc1ccccc1 | 6.3% | 2.9 | ? | 1.5% | -5.9% | ?
O=C(O)CCN1C(=O)/C(=C\c2ccc(-c3nc4ccccc4s3)o2)SC1=S | -27.7% | -5.2 | 44.7µM* | -15.5% | 2µM* | -1.5%
N#C/C(=C/c1ccc(N2CCOCC2)o1)C(=O)Nc1ccccc1 | -23.7% | -2.9 | ? | 7.1% | ? | -10.6%
N#Cc1cc(Oc2cccc3cccnc23)c(-n2nnc3ccccc32)cc1C#N | 15.8µM*[quencher] | -20.9 | 50.1µM* | -4.2% | -11.2% | 31.6µM*
CCOC(=O)N1CCN(C(=O)c2ccc(OCC)cc2)CC1 | 7.0%[2.34 µM] | -4.7 | -17.6% | 7.6% | -6.5% | 3.3%
Cc1ccccc1N1C(=O)C(Cl)=C(N2CCCCCC2)C1=O | -25.3% | 3.2 | -26.2% | ? | ? | -5.6%
COc1ccc(NC(=O)CSc2ccc3c4c(cccc24)C(=O)c2ccccc2-3)cc1 | ? | 1.8 | 39.8µM* | -4.1% | ? | -0.4%
CC1=NN(c2ccccc2)C(=O)/C1=C\c1cn(C)c2ccccc12 | ? | -17.1 | -10.3% | ? | 7.08µM* | -12.8%
O=C(COC(=O)c1cc(-c2ccccc2Cl)nc2ccccc12)Nc1ncc(C(F)(F)F)cc1Cl | -21.0% | 3.0 | 39.8µM* | -4.2% | -2.5% | ?
O=C(Nc1ccc(F)cc1)c1cccn1-c1nnc(N2CCCCC2)s1 | -15.7% | . | . | -4.8% | -1.9% | .
Nc1ccccc1C(=O)C[C@@H](N)C(=O)O | -13.8% | . | 1.1% | -4.0% | -10.2% | .
COc1ccc(CC2(CO)CCN(Cc3cccnc3)CC2)cc1 | -6.7%[2.34 µM] | -9.7 | 8.91µM* | -1.8%[2.34 µM] | 3.4% | 8.3%
O=c1c2c3c(sc2ncn1/N=C/c1ccc([N+](=O)[O-])o1)CCCC3 | ? | -8.0 | -15.5% | -15.4% | 20µM* | 6.1%
CC1=C(C#N)C(c2cn(-c3ccccc3)nc2-c2cccs2)C(C#N)=C(C)N1 | ? | -3.7 | -3.9% | ? | -8.1% | ?
